Experimental data from PubChem BioAssay AID492948 (National Center for Advancing Translational Sciences (NCATS), 2010).
Inconclusive results are not listed. Activity calls are given as the source filed them. Calls come from the whole dose curve; as a rule, active = well fitted activation curve with a large enough effect; inconclusive = small, poorly fitted or top-dose-only effect; inactive = no such curve, though single readings can be large or run the other way.

Experiment: qHTS Assay for Agonists of the Relaxin Receptor RXFP1: V1B Hit Validation;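 note: counter-screen in HEK293 cells expressing V1B rather than RXFP1 for selectivity; nearly all actives have a fitted effect of over 65% in size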;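 for activation: cAMP accumulation with PDE4 inhibitor Ro 20-1724 present during compound exposure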
Details: HEK293 V1B cells, cAMP TR-FRET, 30 min; series mostly up to 115 µM
Method in brief: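 cAMP accumulation, read by TR-FRET competition after lysis, in V1B-expressing HEK293 cells given compound for 30 min at 37C with Ro 20174 present. Responses scaled between buffer basal and 29 nM porcine relaxin; Hill-equation EC50.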
Potency is the fitted concentration of half-maximal effect.

| SMILES | Potency |
| --- | --- |
| O=C(O)c1ccc(CN2C(=O)c3ccc(C(=O)O)cc3C2=O)cc1 | inactive |
| C=CCOc1c(Cl)cc(CNc2ccc(N(C)C)cc2)cc1OC | inactive |
| O=C(Nc1ccccc1C(=O)N1CCN(c2ccccc2)CC1)c1ccco1 | inactive |
| CN(Cc1ccccc1)C(=O)c1ccccc1NC(=O)c1ccco1 | inactive |
| COCCNC(=O)NC(=O)COC(=O)C12CC3CC(CC(NC(C)=O)(C3)C1)C2 | inactive |
| CCOP1(=O)OCC2OC(n3cnc4c(N)ncnc43)C(O)C2O1 (stereo not drawn) | 12.3 µM (active) |
| CC(C)n1c(SCC(=O)N2CCN(C(=O)c3ccco3)CC2)nc2c1c(=O)n(C)c(=O)n2C | 6.9 µM (active) |
| CC(=O)c1sc(NC(=O)C(C)C)nc1C | 17.3 µM (active) |
| O=C(Nc1ccccc1C(=O)O)c1ccc(NC(=O)C2CC2)cc1 | inactive |
| O=C(Nc1ccccc1C(=O)NCc1ccccc1)c1ccco1 | inactive |
| CN(C)S(=O)(=O)c1ccc(C(=O)OCC(=O)Nc2cccnc2Cl)cc1 | 19.4 µM (active) |
| Cc1cccn2c(=O)c(/C=C3\SC(=S)NC3=O)c(NCCCN3CCOCC3)nc12 | 4.35 µM (active) |
| Cc1ccc2[nH]c3c(=S)nc[nH]c3c2c1 | 6.15 µM (active) |
| O=C(Oc1ccccc1)Oc1ccc2c(c1)oc(=O)c1ccccc12 | 21.8 µM (active) |
| CCN(CC)c1ccc(S(=O)(=O)N2CCOCC2)cc1NC(=O)CSc1nncn1C | 12.3 µM (active) |
| CCOC(=O)c1sc(NC(=O)CCc2ccc(OC)cc2)nc1C | 15.4 µM (active) |
| O=C(Nc1ccccc1C(=O)N1CCOCC1)c1ccco1 | inactive |
| COC(=O)Cn1cnc2c(C#N)c3n(c2c1=O)CCCC3 | 21.9 µM (active) |
| CCC1(C)Cc2c(sc3c2c2ncnn2c2nnc(SCC(=O)NCc4ccco4)n32)CO1 (stereo not drawn) | 13.8 µM (active) |

| SMILES | Potency |
| --- | --- |
| COc1ccc(NC(=O)CCCc2nnc3n(C)c(=O)c4sccc4n23)cc1 | 43.6 µM (active) |
| CC(C)Oc1ccc(S(=O)(=O)N2CCOCC2)cc1NC(=O)c1cc([N+](=O)[O-])ccc1N1CCOCC1 | 37.5 µM (active) |
| CCN(CC)S(=O)(=O)c1ccc(C)c(NC(=O)Cn2cnc3cc([N+](=O)[O-])ccc3c2=O)c1 | 34.6 µM (active) |
| Cc1cc(C(=O)COC(=O)Cn2cnc3c2c(=O)n(C)c(=O)n3C)c(C)n1C | 13.8 µM (active) |
| CCN(CC)CCCN1C=C2C(=O)C(C)(OC(=O)C3CCCC3)C(=O)C=C2C=C1c1ccsc1 (stereo not drawn) | inactive |
| COc1ccc(Cl)cc1-c1n[nH]c(=S)o1 | 4.35 µM (active) |
| CC1(C)Cc2c(sc3c2c2ncnn2c2nnc(SCC(=O)NCc4ccco4)n32)CO1 | 6.91 µM (active) |
| O=C(O)c1ccc(N=C2NC(=O)C(CO)(CO)S2)cc1 | inactive |
| CN(C)c1ccc(NC(=O)C2C3C=CC(C3)C2C(=O)O)cc1 (stereo not drawn) | inactive |
| Cc1ccc(-n2nnc3c(=O)n(CC(=O)NCC4CCCO4)cnc32)cc1 (stereo not drawn) | 24.5 µM (active) |
| COC(=O)Cn1cnc2c(C#N)c3n(c2c1=O)CCCCC3 | 13.8 µM (active) |
| CC[N+](CC)(CCCCS(=O)(=O)[O-])CCNP1(=O)C=C(c2ccccc2)OC(c2ccccc2)=C1 | 38.9 µM (active) |
| COc1ccc(/C=C2/SC(=O)N(CCC(=O)Nc3ccc(C)cc3)C2=O)cc1OC | inactive |
| Cc1ccc(CN(C)C(=O)c2ccccc2NC(=O)c2ccccc2)o1 | inactive |
| Cn1c(=O)c2sccc2n2c(CCCC(=O)NCc3cccnc3)nnc12 | 19.4 µM (active) |
| CN(C)c1ccc(C(=S)N2CCN(S(=O)(=O)c3ccccc3)CC2)cc1 | inactive |
| CN(C)S(=O)(=O)c1cccc(COc2ncnc3c(Cl)cc(Cl)cc23)c1 | 27.5 µM (active) |
| COc1ccc(C(=O)Nc2ccc(S(=O)(=O)Nc3onc(C)c3C)cc2)c(OC)c1 | 14.9 µM (active) |
| Cc1ccc(C(=O)Nc2ccccc2C(N)=O)o1 | inactive |
